AmpC detergent – qHTS Inhibitors of AmpC Beta-Lactamase (assay with detergent); P00811; AmpC hydrolysis of nitrocefin, absorbance 480 nm, 0.01% Triton; Potency, µM (series often up to 114 µM), for the others: at the top dose activity change, negative = inhibition, actives largely listed as inhibitors; hit rate 0.041% among 370,000; AID 485294, 2010;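 also: 0% = no-compound wells and -100% = no-enzyme wells; nearly all actives have a fitted effect of over 25% in size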
Target sequence (P00811 whole entry, looked up): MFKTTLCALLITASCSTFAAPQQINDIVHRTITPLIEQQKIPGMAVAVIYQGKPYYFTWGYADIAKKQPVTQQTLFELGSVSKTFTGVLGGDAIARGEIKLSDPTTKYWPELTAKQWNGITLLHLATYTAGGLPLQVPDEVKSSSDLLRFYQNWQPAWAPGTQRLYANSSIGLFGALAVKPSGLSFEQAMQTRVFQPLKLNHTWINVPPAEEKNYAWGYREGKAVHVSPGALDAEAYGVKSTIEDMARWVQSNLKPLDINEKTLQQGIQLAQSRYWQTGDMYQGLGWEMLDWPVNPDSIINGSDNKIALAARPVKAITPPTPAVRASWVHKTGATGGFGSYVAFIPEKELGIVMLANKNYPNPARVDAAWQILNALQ
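20 mM phosphate pH 7.0 + 0.01% (detergent screen) or 0.0001% Triton X-100; 5.3 nM AmpC reagent; cpd preinc 15 min RT; nitrocefin (800 uM stock) to start; A480 q20 s × 4 min; Activity was normalised to no-enzyme and no-compound control wells.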
Pf growth 48h – Primary qHTS for delayed death inhibitors of the malarial parasite plastid, 48 hour incubation | AID 504832, 2011 | P. falciparum luciferase growth in erythrocytes, 48 h | hit rate 5.9% among 310,000 | Potency, µM (top dose mostly 28.7 µM), inactives show top-dose activity change, negative = inhibition, hits mostly inhibitors; also: % is scaled to controls: 0 for no effect and ±100 for the full control effect
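Luminescence readout; reporter = integrated firefly luciferase in P. falciparum. RBC culture at 2% hematocrit, 0.1% parasitemia final, 37 C/5% CO2; decreased signal taken as growth inhibition.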
SARS PLP yeast – qHTS of Yeast-based Assay for SARS-CoV PLP. S. cerevisiae expressing SARS-CoV PLpro, growth rescue. Potency, µM (top dose mostly 32.9 µM), for the others: at the highest dose activity, positive = growth rescue, usual class: activators. hit rate 0.19% among 330,000; calls by dose curve; also: 0% is about no effect; nearly all actives have a fitted effect of over 55% in size
Pf growth 96h – Primary qHTS for delayed death inhibitors of the malarial parasite plastid, 96 hour incubation. P. falciparum luciferase reporter growth, 96 h. hit rate 6.9% among 320,000. Potency, µM (titrated, usually from 28.7 µM), inactives show top-dose activity change, negative = inhibition, most hits filed as inhibitors; also: % is scaled to controls: 0 for no effect and ±100 for the full control effect
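Plates of compound plus infected erythrocytes (2% hematocrit, 0.05% parasitemia final) incubate 96 hours, 37 C, 5% CO2. Detection reagent added; reduced luminescence from the parasites' luciferase reporter flags inhibition.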
AmpC no deterg – qHTS Inhibitors of AmpC Beta-Lactamase (assay without detergent); hit rate 0.52% among 330,000; AmpC nitrocefin hydrolysis, absorbance 480 nm, 0.0001% Triton; Potency, µM (titrated, usually from 57.1 µM), without a hit: at the highest dose activity change, negative = inhibition, actives largely listed as inhibitors; P00811;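 also: plate controls were no compound for no effect and no enzyme for full effect; nearly all actives have a fitted effect of over 20% in size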
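AmpC (5.3 nM in the dispensed reagent) in 20 mM phosphate pH 7.0 with 0.01% (detergent screen) or 0.0001% Triton X-100 was preincubated with compounds for 15 min at room temperature. Nitrocefin was then added from an 800 uM solution, and hydrolysis was followed at 480 nm.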
Sm TGR inh – qHTS Assay for the Inhibitors of Schistosoma Mansoni Peroxiredoxins. Potency, µM (doses to about 114 µM), for inactives: at the top dose activity change, negative = inhibition, usual class: inhibitors. purified TGR, DTNB reduction, TNB absorbance 405 nm. hit rate 3% among 360,000. Schistosoma mansoni thioredoxin glutathione reductase (TGR), Q962Y6. AID 485364, 2010; also: % is scaled to controls: 0 for no effect and ±100 for the full control effect; nearly all actives have a fitted effect of over 60% in size
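Kinetic colorimetric format: TGR-catalysed, NADPH-driven DTNB reduction monitored via TNB absorbance. Enzyme dispensed at 20 nM; compound exposure 15 min at room temperature before reaction start.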
* = called active by the depositor; u = inconclusive; x = no result shown; [ ] = remark or other dose. Compounds with a hit are over-represented: about 12% of the library has one in this group of screens. Unless noted, calls follow the shape of the dose curve; as a rule, active = well fitted curve in the direction sought with a large enough effect; inconclusive = small, poorly fitted or top-dose-only effect, or another doubt; inactive = no such curve, though single readings can be large; an effect the other way counts as inactive or inconclusive. Potency is read from the fitted curve at half-maximal effect.

SMILES | AmpC detergent | Pf growth 48h | SARS PLP yeast | Pf growth 96h | AmpC no deterg | Sm TGR inh
O=C(O)c1cccc(Cn2c(Cl)c(/C=N/NC(=O)c3ccc(O)cc3)sc2=O)c1 | 3% | 3% | 0% | 10% | -20% | 32µM*
CCC(C)C(=O)Nc1nc(C)c(-c2csc(Nc3ccccc3OC)n2)s1 (centres undefined) | 2% | 9.3µM* | -15% | 12µM* | -35% | -30%
COC(=O)C(NC(=O)CCc1c(C)nc2ncnn2c1C)C(C)C (centres undefined) | u | 65% | -5% | 13µM* | -6% | 15%
COc1cc2nc(N(CCCN(C)C)C(=O)c3ccc(C(=O)c4ccccc4)cc3)sc2cc1OC | u | u | -2% | u | 221% | 2%
Cc1ccc(CNC(=O)c2nc(-c3ccc(Cl)cc3)n3c2CCCCC3)cc1 | -2% | x | x | x | x | 0%
Cc1ccc(CCNC(=O)C2CCCN(S(=O)(=O)c3cccc4nsnc34)C2)cc1 (centres undefined) | 1% | x | 11% | 4.1µM* | -8% | -24%
O=C1c2ccccc2NC(c2ccc(Cl)cc2Cl)N1Cc1ccccc1 (centres undefined) | 4% | x | -18% | u | -27% | 7%
CC(C)(C)n1nnnc1C(c1cccnc1)N1CCN(c2cccc(C(F)(F)F)c2)CC1 (centres undefined) | -5% | 3.7µM* | -21% | -25% | 181% | -12%
COc1ccc(N2CCN(C(=O)c3ccc4c(c3)NC(=O)C(CSCc3cccc(F)c3)N4)CC2)cc1 (centres undefined) | -4% | -20% | u | 5% | -4% | 45µM*
O=C(c1ccc(F)cc1)N1CCN2C(=O)c3ccccc3C12c1ccccc1 (centres undefined) | -2% | 0% | 0% | u | 4% | -7%
CN(C(=O)COC(=O)CCC(=O)c1ccc(Cl)cc1)c1c(N)n(Cc2ccccc2)c(=O)[nH]c1=O | -8% | 20% | 1% | 2.1µM* | 140% | u
COc1cc(C(C)=O)ccc1OCC(=O)Nc1ccc(Cl)c(S(=O)(=O)N2CCOCC2)c1 | u | 4.1µM* | 5% | 2.1µM* | 91% | -16%
COc1ccc(OC)c(CN2CCN(C(=O)CNC(=O)c3ccc(C(C)(C)C)cc3)CC2)c1 | -5% | u | 7% | 12µM* | 271% | -12%
Cc1cccc2c1NC(=O)C21OCC(CO)([N+](=O)[O-])CO1 (centres undefined) | -11% | 7% | 3% | 2.6µM* | -10% | -22%
O=C(c1ccc(Br)cc1)C(CN1CCOCC1)c1ccccc1 (centres undefined) | -5% | 0% | -10% | u | -26% | 3.5µM*
O=C(N/N=C/c1c(Cl)cccc1Cl)c1n[nH]c2c1CCCC2 | 4% | 108% | -4% | -7% | -44% | -6%
Cc1ccccc1OCC1CNC(=O)O1 (centres undefined) | -7% | 37% | 0% | u | 0% | x
CCCCN(CCCC)S(=O)(=O)c1ccc(NC(=O)c2c(-c3ccccc3)noc2C)cc1 | 2% | x | x | x | x | 2%
CCc1ccccc1NC(=O)c1sc(-n2nc(C)c(Cc3ccccc3)c2C)nc1C | 18% | x | x | x | x | 2%
O=C(CCCN1C(=O)/C(=C\c2ccco2)SC1=S)Nc1ccc(O)cc1C(=O)O | u | 11% | 5% | 2% | -54% | 10µM*
O=C(COC(=O)COc1ccc(Cl)cc1)Nc1ccc(N2CCOCC2)cc1 | 2% | u | 1% | 4% | 7% | -10%
CCOC(=O)C(C)NC(=O)Cn1ncc2c(=O)oc3ccc(C)cc3c21 (centres undefined) | 3% | u | -1% | 83% | -13% | 0%
Cc1cc2c3c(c1C)C1(C(=O)N3C(C)(C)CC2C)C(C#N)=C(N)Oc2n[nH]c(C)c21 (centres undefined) | -15% | u | 2% | 12% | 0% | -10%
O=C(COc1ccc(Cl)cc1Br)Nc1ccccc1N1CCCC1 | 0% | u | -38% | u | -20% | 19%
Nc1c(C(=O)NCCCc2ccccc2)c2nc3ccccc3nc2n1Cc1cccs1 | 3% | 12µM* | -8% | x | -34% | 1%
SMILES | AmpC detergent | Pf growth 48h | SARS PLP yeast | Pf growth 96h | AmpC no deterg | Sm TGR inh
CCCCNCc1cc(Br)c(OCC(=O)N2CCOCC2)c(OC)c1 | -1% | 0% | 3% | 30% | -15% | u
C[C@H](NC(=O)c1nc[nH]c1C(=O)N[C@@H](Cc1ccccc1)C(=O)OCc1ccccc1)C(=O)OC(C)(C)C | 4% | 7.4µM* | 10% | u | 1% | 3%
Cc1ccc(C)n1-c1cccc(S(=O)(=O)N2CCOCC2)c1 | 9% | u | -4% | 13µM* | -2% | 35µM*
CC(C)COC(=O)C1[C@H]2C(=O)N(Cc3cccs3)C[C@]23C=C[C@H]1O3 (some centres undefined) | -8% | 4% | -7% | -3%[5.75 µM] | -8% | -1%
O=C(O)CC(NC(=O)CCc1ccccc1)c1ccc(Cl)cc1 (centres undefined) | 2% | 39% | -1% | u | -8% | 5%
C/C(=N\NC1=NCCN1)c1ccc(Cl)cc1 | -2% | u | -2% | 2.3µM* | -16% | 14%
O=c1[nH]cnc2sc3c(c12)CCC3 | 2% | 8% | -1% | 9% | -16% | 1%
O=C(Nc1ccc(Br)cc1)c1cccc(S(=O)(=O)N2CCc3ccccc32)c1 | 1% | x | x | x | x | 1%
CCCCN(Cc1cc2cccc(C)c2[nH]c1=O)S(C)(=O)=O | -1% | -7% | 0% | 13% | 30% | 0%
Oc1ccccc1CNCCCN1CCOCC1 | u | -23% | -5% | u | -21% | -1%
COc1ccccc1OCc1nc(C#N)c(NCc2ccco2)o1 | 10% | -20% | -5% | 12µM* | -20% | 40µM*
O=C(CCCN1C(=O)/C(=C/c2ccco2)SC1=S)Nc1cccc(C(=O)O)c1 | 3% | -8% | -1% | 13µM* | -24% | -6%
